# From the supplement of paper PMC8728848
# The sample as a whole holds a higher share of the strongest signals than the screen did.
# Legend:
# Test in all cases: glycan array binding signal (z-score within array); higher = stronger binding
# Conditions in all cases: glycan notation: IUPAC condensed, linker removed
# Fuc(a1-2)Gal(b1-4)GlcNAc = target: Fuc(a1-2)Gal(b1-4)GlcNAc
# Method in brief: (§1)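 The binding signal is a Z-score computed within each array. Data were drawn from 3228 arrays in the Consortium for Functional Glycomics database, restricted to those with a known protein sequence. Scores were averaged over arrays of the same protein sequence at different concentrations or buffers, and over linkers, and negative values can be taken as non-binding.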
# [1] = target: Fuc(a1-2)Gal(b1-4)[Fuc(a1-3)]GlcNAc(b1-2)Man(a1-3)[Fuc(a1-2)Gal(b1-4)[Fuc(a1-3)]GlcNAc(b1-2)Man(a1-6)]Man(b1-4)GlcNAc(b1-4)GlcNAc
# Method in brief: as §1
# [2] = target: Fuc(a1-2)Gal(b1-4)[Fuc(a1-3)]GlcNAc(b1-3)Gal(b1-4)[Fuc(a1-3)]GlcNAc
# Method in brief: as §1
# [3] = target: Fuc(a1-2)[Gal(a1-3)]Gal(b1-3)GlcNAc(b1-2)Man(a1-3)[Fuc(a1-2)[Gal(a1-3)]Gal(b1-3)GlcNAc(b1-2)Man(a1-6)]Man(b1-4)GlcNAc(b1-4)GlcNAc
# Method in brief: as §1
# [4] = target: Fuc(a1-2)[Gal(a1-4)]Gal(b1-4)GlcNAc
# Method in brief: as §1
# [5] = target: Fuc(a1-2)[GalNAc(a1-3)]Gal(b1-4)Glc
# Method in brief: as §1
# [6] = target: Fuc(a1-2)[GalNAc(a1-4)]Gal(b1-4)GlcNAc
# Method in brief: as §1
# Gal(a1-3)Gal(b1-3)GlcNAc = target: Gal(a1-3)Gal(b1-3)GlcNAc
# Method in brief: as §1
# Gal(a1-3)GalNAc = target: Gal(a1-3)GalNAc
# Method in brief: as §1
# [7] = target: Gal(b1-4)GlcNAc(b1-3)Gal(b1-4)GlcNAc(b1-3)Gal(b1-4)GlcNAc
# Method in brief: as §1
# Gal6S(b1-4)GlcNAc6S = target: Gal6S(b1-4)GlcNAc6S
# Method in brief: as §1
# GalNAc(a1-3)Gal = target: GalNAc(a1-3)Gal
# Method in brief: as §1
# GalNAc(b1-3)Gal = target: GalNAc(b1-3)Gal
# Method in brief: as §1
# [8] = target: GalNAc(b1-3)Gal(a1-4)Gal(b1-4)GlcNAc
# Method in brief: as §1
# [9] = target: GalNAc(b1-3)Gal(a1-4)Gal(b1-4)GlcNAc(b1-3)Gal(b1-4)Glc
# Method in brief: as §1
# GalNAc(b1-4)GlcNAc = target: GalNAc(b1-4)GlcNAc
# Method in brief: as §1
# Glc(a1-6)Glc(a1-6)Glc = target: Glc(a1-6)Glc(a1-6)Glc
# Method in brief: as §1
# [10] = target: GlcNAc(a1-4)Gal(b1-4)GlcNAc(b1-3)Gal(b1-4)[Fuc(a1-3)]GlcNAc(b1-3)Gal(b1-4)[Fuc(a1-3)]GlcNAc
# Method in brief: as §1
# [11] = target: GlcNAc(b1-3)Gal(b1-4)GlcNAc(b1-3)Gal(b1-4)GlcNAc
# Method in brief: as §1
# [12] = target: GlcNAc(b1-3)[GlcNAc(b1-6)]GlcNAc(b1-4)GlcNAc
# Method in brief: as §1
# [13] = target: GlcNAc(b1-6)Gal(b1-4)GlcNAc
# Method in brief: as §1
# Man(a1-2)Man(a1-3)Man = target: Man(a1-2)Man(a1-3)Man
# Method in brief: as §1
# [14] = target: Neu5Ac(a2-3)Gal(b1-3)GalNAc(b1-3)Gal(a1-4)Gal(b1-4)Glc
# Method in brief: as §1
# Neu5Ac(a2-3)Gal(b1-4)Glc = target: Neu5Ac(a2-3)Gal(b1-4)Glc
# Method in brief: as §1
# [15] = target: Neu5Ac(a2-3)Gal(b1-4)GlcNAc(b1-2)Man(a1-3)[GlcNAc(b1-2)Man(b1-4)GlcNAc(b1-2)Man(a1-6)]Man(b1-4)GlcNAc(b1-4)GlcNAc
# Method in brief: as §1
# [16] = target: Neu5Ac(a2-3)Gal(b1-4)GlcNAc(b1-3)Gal(b1-4)[Fuc(a1-3)]GlcNAc
# Method in brief: as §1
# [17] = target: Neu5Ac(a2-6)Gal(b1-4)GlcNAc(b1-2)Man(a1-3)[GlcNAc(b1-2)Man(a1-6)]Man(b1-4)GlcNAc(b1-4)GlcNAc
# Method in brief: as §1
# Neu5Ac(a2-8)Neu5Ac = target: Neu5Ac(a2-8)Neu5Ac
# Method in brief: as §1
# [18] = target: Neu5Ac(b2-6)Gal(b1-4)GlcNAc
# Method in brief: as §1
# [19] = target: Neu5Gc(a2-3)Gal(b1-4)GlcNAc
# Method in brief: as §1
binder,measurement,setting,value
"SSA (Sclerotinia sclerotiorum), A7XUK7 (protein) MGFKGVGTYEIVPYQAPSLNLNAWEGKLEPGAVVRTYTRGDKPSDNAKWQVALVAGSGDSAEYLIINVHSGYFLTATKENHIVSTPQISPTDPSARWTIKPATTHQYEVFTINNKVSELGQLTVKDYSTHSGADVLSASAKTADNQKWYFDAK",glycan array binding signal (z-score),Fuc(a1-2)Gal(b1-4)GlcNAc,-0.112
same,glycan array binding signal (z-score),[1],-0.173
same,glycan array binding signal (z-score),[2],-0.407
same,glycan array binding signal (z-score),[3],-0.312
same,glycan array binding signal (z-score),[4],-0.198
same,glycan array binding signal (z-score),[5],-0.1
same,glycan array binding signal (z-score),[6],3.68
same,glycan array binding signal (z-score),Gal(a1-3)Gal(b1-3)GlcNAc,-0.253
same,glycan array binding signal (z-score),Gal(a1-3)GalNAc,0.053
same,glycan array binding signal (z-score),[7],-0.142
same,glycan array binding signal (z-score),Gal6S(b1-4)GlcNAc6S,0.403
same,glycan array binding signal (z-score),GalNAc(a1-3)Gal,6.1
same,glycan array binding signal (z-score),GalNAc(b1-3)Gal,3
same,glycan array binding signal (z-score),[8],4.61
same,glycan array binding signal (z-score),[9],6.97
same,glycan array binding signal (z-score),GalNAc(b1-4)GlcNAc,5.32
same,glycan array binding signal (z-score),Glc(a1-6)Glc(a1-6)Glc,-0.343
same,glycan array binding signal (z-score),[10],0.158
same,glycan array binding signal (z-score),[11],-0.207
same,glycan array binding signal (z-score),[12],-0.467
same,glycan array binding signal (z-score),[13],-0.344
same,glycan array binding signal (z-score),Man(a1-2)Man(a1-3)Man,-0.3
same,glycan array binding signal (z-score),[14],-0.295
same,glycan array binding signal (z-score),Neu5Ac(a2-3)Gal(b1-4)Glc,-0.186
same,glycan array binding signal (z-score),[15],-0.291
same,glycan array binding signal (z-score),[16],-0.158
same,glycan array binding signal (z-score),[17],-0.226
same,glycan array binding signal (z-score),Neu5Ac(a2-8)Neu5Ac,-0.215
same,glycan array binding signal (z-score),[18],-0.415
same,glycan array binding signal (z-score),[19],-0.366
